According to PubChem BioAssay AID1159580 (chemical genetic matrix, 2015):
The whole screen tested about 5,500 compounds, of which about 2,000 (36%) were called active. About 18% were inconclusive and are not listed. Cut-off read from the data, not from the text of the source: active = normalized growth mostly below about 0.91 (no sharp cut-off); inconclusive = no clear call, values can overlap the other calls; inactive = mostly above about 0.92. The list shows a part of the results.

Assay: chemical genetic growth profiling, strain panel (AID 1159580);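 note: tested at 20 µM; growth read once vehicle control cultures reached saturation at 30 °C; 1 = growth at the plate median or of vehicle wells; lower values mean less growth of the strain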
Conditions: S. cerevisiae deletion strains, growth OD

Measured: normalized growth

CCN(CCCl)Cc1ccccc1Br
inactive: locus YAL040C, strain CLN3, stronger effect = lower value 1.06 | locus YCL061C, strain MRC1 (second series), stronger effect = lower value 0.994 | locus YDR363W, strain ESC2, stronger effect = lower value 0.91 | locus YER002W, strain NOP16, stronger effect = lower value 1.04 | locus YJR075W, strain HOC1, stronger effect = lower value 0.994 | locus YNL153C, strain GIM3, stronger effect = lower value 1.02 | locus YNL175C, strain NOP13, stronger effect = lower value 1 | locus YNL197C, strain WHI3, stronger effect = lower value 1.02 | locus YNL224C, strain SQS1, stronger effect = lower value 0.995 | locus YNL322C, strain KRE1, stronger effect = lower value 0.974 | locus YOR083W, strain WHI5 (second series), stronger effect = lower value 0.968 | locus YPL241C, strain CIN2, stronger effect = lower value 0.999
